Measurements published in the supplement of paper PMC9446081.
± gives the standard deviation of the averaged measurements.

Columns and labels:
Assay in all cases: relative enzymatic activity vs untreated control (fraction); higher = less inhibition
Details in all cases: 100 µM; incubation time: 2 h at 37 C
DNA gyrase = system: DNA gyrase
Method: (§1)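 In vitro enzymatic inhibition assays (ProFoldin kits) for 12 purified essential E. coli enzymes or complexes, each treated with 218 active antibacterial compounds at 100 µM for 2 h at 37°C. Read-outs were fluorescence or absorbance (phosphate detection, dye binding), converted to activity via standard curves and expressed relative to untreated DMSO controls.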

DNA helicase = DNA helicase (UniProt P0ACB1)
Sequence of DNA helicase (P0ACB1 whole entry): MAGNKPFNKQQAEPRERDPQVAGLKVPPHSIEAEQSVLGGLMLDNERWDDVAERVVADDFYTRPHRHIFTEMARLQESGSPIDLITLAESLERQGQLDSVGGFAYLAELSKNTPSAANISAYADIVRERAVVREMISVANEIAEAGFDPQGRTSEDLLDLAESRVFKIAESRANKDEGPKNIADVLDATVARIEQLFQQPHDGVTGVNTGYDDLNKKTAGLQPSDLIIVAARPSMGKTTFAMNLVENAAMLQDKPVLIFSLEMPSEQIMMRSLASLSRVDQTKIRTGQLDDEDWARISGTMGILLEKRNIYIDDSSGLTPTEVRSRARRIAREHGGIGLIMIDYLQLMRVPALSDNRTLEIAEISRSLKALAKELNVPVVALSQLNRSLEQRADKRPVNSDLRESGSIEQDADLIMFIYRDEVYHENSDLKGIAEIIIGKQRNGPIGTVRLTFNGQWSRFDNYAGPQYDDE
Method: as §1

DNA ligase = DNA ligase (UniProt B1XA82)
Sequence of DNA ligase (B1XA82 whole entry): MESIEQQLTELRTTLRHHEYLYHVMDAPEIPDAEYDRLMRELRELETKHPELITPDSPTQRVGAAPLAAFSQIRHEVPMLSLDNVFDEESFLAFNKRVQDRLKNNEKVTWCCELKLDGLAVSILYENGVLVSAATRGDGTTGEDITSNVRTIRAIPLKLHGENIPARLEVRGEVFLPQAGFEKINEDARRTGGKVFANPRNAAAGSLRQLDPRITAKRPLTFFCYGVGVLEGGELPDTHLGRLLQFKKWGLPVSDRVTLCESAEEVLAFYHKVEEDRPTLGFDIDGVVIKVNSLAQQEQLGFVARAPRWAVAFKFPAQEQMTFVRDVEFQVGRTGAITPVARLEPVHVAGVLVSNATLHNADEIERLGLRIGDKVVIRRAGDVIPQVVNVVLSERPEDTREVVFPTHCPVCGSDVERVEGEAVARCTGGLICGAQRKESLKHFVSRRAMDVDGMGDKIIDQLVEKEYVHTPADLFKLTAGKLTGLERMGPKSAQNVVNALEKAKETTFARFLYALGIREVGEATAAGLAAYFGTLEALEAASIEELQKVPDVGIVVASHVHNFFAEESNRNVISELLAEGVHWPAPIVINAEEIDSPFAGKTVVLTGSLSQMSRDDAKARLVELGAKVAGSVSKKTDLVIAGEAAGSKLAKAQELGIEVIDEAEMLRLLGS
Method: as §1

DNA polymerase = DNA polymerase (UniProt P10443)
Sequence of DNA polymerase (P10443 whole entry): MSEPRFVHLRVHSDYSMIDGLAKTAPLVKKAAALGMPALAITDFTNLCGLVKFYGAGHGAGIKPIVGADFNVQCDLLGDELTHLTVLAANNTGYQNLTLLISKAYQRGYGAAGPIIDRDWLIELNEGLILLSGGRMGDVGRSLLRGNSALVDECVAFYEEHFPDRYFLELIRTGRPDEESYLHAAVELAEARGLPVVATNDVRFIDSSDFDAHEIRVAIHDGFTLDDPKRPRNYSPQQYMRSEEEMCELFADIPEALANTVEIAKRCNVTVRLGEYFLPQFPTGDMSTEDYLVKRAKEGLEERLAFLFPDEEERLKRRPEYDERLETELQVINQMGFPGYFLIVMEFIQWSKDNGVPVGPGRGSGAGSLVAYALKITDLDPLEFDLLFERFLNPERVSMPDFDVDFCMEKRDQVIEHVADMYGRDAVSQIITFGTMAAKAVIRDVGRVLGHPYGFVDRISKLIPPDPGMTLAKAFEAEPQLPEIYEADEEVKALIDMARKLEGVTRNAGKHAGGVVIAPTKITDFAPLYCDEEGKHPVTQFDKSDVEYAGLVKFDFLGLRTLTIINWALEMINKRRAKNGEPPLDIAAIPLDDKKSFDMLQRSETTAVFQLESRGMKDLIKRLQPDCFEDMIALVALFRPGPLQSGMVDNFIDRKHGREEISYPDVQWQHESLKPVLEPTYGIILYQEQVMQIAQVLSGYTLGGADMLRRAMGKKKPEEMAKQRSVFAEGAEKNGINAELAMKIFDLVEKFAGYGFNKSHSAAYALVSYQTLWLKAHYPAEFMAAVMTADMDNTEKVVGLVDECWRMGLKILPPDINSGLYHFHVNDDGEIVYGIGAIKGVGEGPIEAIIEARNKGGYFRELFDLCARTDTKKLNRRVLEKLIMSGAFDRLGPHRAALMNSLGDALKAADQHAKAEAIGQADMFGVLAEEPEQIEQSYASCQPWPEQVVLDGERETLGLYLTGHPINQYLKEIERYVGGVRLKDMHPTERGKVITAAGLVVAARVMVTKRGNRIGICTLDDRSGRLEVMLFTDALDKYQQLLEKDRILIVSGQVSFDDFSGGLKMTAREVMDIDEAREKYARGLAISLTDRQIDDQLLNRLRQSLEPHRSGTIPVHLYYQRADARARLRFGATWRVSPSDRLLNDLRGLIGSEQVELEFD
Method: as §1

DNA primase = DNA primase (UniProt P0ABS7)
Sequence of DNA primase (P0ABS7 whole entry): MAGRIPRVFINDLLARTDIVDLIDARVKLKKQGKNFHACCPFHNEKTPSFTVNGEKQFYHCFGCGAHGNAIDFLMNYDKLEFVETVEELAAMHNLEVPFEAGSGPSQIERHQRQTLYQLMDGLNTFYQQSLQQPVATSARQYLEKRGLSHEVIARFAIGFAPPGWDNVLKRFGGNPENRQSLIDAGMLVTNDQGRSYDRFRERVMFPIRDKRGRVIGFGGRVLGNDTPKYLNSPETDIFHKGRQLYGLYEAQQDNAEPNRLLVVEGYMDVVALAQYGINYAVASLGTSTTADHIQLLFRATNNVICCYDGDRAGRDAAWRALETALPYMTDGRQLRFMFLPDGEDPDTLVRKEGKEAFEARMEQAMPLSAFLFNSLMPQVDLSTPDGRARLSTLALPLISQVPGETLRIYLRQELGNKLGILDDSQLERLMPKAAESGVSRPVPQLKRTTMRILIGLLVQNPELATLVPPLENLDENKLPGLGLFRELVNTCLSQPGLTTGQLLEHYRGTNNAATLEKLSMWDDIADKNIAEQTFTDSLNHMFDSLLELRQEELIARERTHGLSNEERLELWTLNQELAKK
Method: as §1

GlmU = GlmU (UniProt A7ZTU1)
Sequence of GlmU (A7ZTU1 whole entry, looked up): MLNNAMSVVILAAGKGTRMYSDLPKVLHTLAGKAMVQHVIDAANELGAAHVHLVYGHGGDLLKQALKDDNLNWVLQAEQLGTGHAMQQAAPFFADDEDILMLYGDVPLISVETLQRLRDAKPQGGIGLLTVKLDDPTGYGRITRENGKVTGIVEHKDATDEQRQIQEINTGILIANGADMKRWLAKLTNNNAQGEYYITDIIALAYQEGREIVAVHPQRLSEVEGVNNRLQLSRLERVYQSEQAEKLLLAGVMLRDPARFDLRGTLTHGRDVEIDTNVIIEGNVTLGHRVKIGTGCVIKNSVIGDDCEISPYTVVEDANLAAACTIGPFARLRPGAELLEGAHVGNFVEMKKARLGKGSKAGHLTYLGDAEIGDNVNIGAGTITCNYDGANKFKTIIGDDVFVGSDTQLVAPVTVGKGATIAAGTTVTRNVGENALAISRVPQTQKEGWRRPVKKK
Method: as §1

Guanlyate kinase = Guanlyate kinase (UniProt Q0TBG1)
Sequence of Guanlyate kinase (Q0TBG1 whole entry): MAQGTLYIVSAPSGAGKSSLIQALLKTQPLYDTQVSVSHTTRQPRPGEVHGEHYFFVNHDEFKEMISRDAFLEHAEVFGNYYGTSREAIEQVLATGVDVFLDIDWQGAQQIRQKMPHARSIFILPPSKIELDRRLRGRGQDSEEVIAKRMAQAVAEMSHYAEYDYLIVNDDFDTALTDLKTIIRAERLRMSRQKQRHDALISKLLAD
Method: as §1

MurA = MurA (UniProt Q3YX52)
Sequence of MurA (Q3YX52 whole entry): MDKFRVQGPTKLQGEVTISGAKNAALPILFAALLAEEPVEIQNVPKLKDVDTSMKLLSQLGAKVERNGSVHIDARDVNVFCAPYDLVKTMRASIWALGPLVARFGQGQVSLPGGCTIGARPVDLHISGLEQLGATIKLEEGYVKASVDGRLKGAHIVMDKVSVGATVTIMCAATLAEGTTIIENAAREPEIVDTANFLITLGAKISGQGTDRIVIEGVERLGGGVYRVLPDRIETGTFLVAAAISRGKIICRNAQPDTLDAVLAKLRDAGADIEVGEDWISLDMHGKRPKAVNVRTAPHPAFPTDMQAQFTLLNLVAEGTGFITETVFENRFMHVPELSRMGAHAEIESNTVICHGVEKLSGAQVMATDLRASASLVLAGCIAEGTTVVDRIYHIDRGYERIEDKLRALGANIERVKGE
Method: as §1

MurD = biological target: T1, MurD (UniProt P14900)
T1 sequence (whole entry): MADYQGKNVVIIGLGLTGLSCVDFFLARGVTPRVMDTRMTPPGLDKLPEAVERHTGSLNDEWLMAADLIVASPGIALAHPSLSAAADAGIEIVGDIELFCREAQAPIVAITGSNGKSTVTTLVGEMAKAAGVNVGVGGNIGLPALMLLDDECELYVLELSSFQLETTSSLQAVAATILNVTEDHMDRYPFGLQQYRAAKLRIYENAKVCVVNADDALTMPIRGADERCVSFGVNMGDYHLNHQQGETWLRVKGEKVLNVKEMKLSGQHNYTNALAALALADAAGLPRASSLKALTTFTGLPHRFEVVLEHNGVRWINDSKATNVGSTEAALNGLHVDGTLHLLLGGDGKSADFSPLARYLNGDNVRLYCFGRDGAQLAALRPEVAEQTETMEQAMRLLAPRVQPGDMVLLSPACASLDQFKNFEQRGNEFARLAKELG
Method: as §1

MurF = biological target: T2, MurF (UniProt P11880)
T2 sequence (whole entry): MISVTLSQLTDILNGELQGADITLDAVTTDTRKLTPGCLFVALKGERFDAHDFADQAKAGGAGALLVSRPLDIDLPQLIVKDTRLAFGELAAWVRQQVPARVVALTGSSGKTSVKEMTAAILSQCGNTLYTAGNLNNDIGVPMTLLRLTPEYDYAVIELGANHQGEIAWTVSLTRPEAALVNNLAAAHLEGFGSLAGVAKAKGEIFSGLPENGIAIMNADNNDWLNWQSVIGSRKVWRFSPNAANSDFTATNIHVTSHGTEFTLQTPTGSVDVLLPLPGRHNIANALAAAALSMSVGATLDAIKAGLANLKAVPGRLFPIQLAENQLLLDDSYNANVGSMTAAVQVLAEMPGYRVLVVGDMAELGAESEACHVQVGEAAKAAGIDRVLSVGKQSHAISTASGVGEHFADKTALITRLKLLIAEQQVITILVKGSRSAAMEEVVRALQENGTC
Method: as §1

RNA polymerase = system: RNA polymerase
Method: as §1

| SMILES | relative enzymatic activity (DNA gyrase) | relative enzymatic activity (DNA helicase) | relative enzymatic activity (DNA ligase) | relative enzymatic activity (DNA polymerase) | relative enzymatic activity (DNA primase) | relative enzymatic activity (GlmU) | relative enzymatic activity (Guanlyate kinase) | relative enzymatic activity (MurA) | relative enzymatic activity (MurD) | relative enzymatic activity (MurF) | relative enzymatic activity (RNA polymerase) |
| --- | --- | --- | --- | --- | --- | --- | --- | --- | --- | --- | --- |
| Cl.O=C(O)c1cn(-c2ccc(F)cc2)c2cc(N3CCNCC3)c(F)cc2c1=O | 0.0194 ± 0.027 | 0.484 ± 0.099 | 1.18 ± 0.41 | 1.19 ± 0.31 | 0.688 ± 0.12 | 0.955 ± 0.031 | 0.73 ± 0.11 | 0.698 ± 0.044 | 0.595 ± 0.41 | 0.919 ± 0.24 | 0.228 ± 0.089 |
| CCn1cc(C(=O)O)c(=O)c2cc(F)c(N3CCNCC3)nc21 | 0.00427 ± 0.006 | 0.582 ± 0.19 | 1.03 ± 0.25 | 0.579 ± 0.52 | 0.684 ± 0.19 | 1 ± 0.017 | 0.761 ± 0.07 | 0.839 ± 0.13 | 0.573 ± 0.39 | 0.982 ± 0.23 | 0.833 ± 0.03 |
| CCCCCCCCCCCCC[N+](C)(C)Cc1ccccc1 | 0.675 ± 0.95 | 0.0123 ± 0.0012 | 0.955 ± 0.043 | 1.04 ± 0.27 | 0.787 ± 0.099 | 0.0868 ± 0.0048 | 0.396 ± 0.0083 | 0.0305 ± 0.016 | 0.0614 ± 0.011 | 0.177 ± 0.064 | 0.919 ± 0.13 |
| O=C(O)c1cn(C2CC2)c2cc(N3CCC(O)(COc4ccc(N5C[C@H](CO)OC5=O)cc4F)CC3)c(F)cc2c1=O | 0.0421 ± 0.059 | 0.414 ± 0.095 | 0.9068 ± 0.0026 | 1.13 ± 0.22 | 0.851 ± 0.039 | 0.9967 ± 0.0077 | 0.905 ± 0.15 | 0.608 ± 0.25 | 0.583 ± 0.39 | 1.22 ± 0.022 | 0.8 ± 0.067 |
| CC1CN(c2c(F)c(N)c3c(=O)c(C(=O)O)cn(C4CC4)c3c2F)CC(C)N1 (configuration not stated) | 0.00841 ± 0.012 | 0.442 ± 0.043 | 1.49 ± 0.054 | 1.23 ± 0.24 | 0.715 ± 0.21 | 0.913 ± 0.04 | 0.883 ± 0.029 | 0.603 ± 0.083 | 0.597 ± 0.4 | 0.543 ± 0.76 | 0.92 ± 0.0099 |
| CC(C)[C@@H](CC[C@@H](C)[C@H]1CC[C@H]2[C@@H]3[C@H](O)C[C@H]4C[C@@H](NCCCNCCCCN)CC[C@]4(C)[C@H]3CC[C@]12C)OS(=O)(=O)O | 1.22 ± 0.062 | 0.08494 ± 0.00041 | 0.712 ± 0.095 | 0.0811 ± 0.015 | 0.432 ± 0.11 | 0.899 ± 0.069 | 0.231 ± 0.024 | 0.17 ± 0.006 | 0.6 ± 0.42 | 0.896 ± 0.23 | 0.14 ± 0.012 |
| Cc1cc(=O)c(C(=O)N[C@@H](C(=O)N[C@@H]2C(=O)N3C(C(=O)O)=C(CSc4nnnn4C)CS[C@H]23)c2ccc(O)cc2)c[nH]1 | 0.759 ± 0.035 | 0.278 ± 0.28 | 0.862 ± 0.016 | 1.08 ± 0.15 | 0.766 ± 0.023 | 0.919 ± 0.03 | 0.946 ± 0.015 | 0.116 ± 0.018 | 0.634 ± 0.44 | 0.92 ± 0.2 | 0.505 ± 0.5 |
| CC[C@H]1OC(=O)[C@H](C)[C@@H](O[C@H]2C[C@@](C)(OC)[C@@H](O)[C@H](C)O2)[C@H](C)[C@@H](O[C@@H]2O[C@H](C)C[C@H](N(C)C)[C@H]2O)[C@](C)(O)C[C@@H](C)C(=O)[C@H](C)[C@@H](O)[C@]1(C)O | 0.598 ± 0.22 | 0.608 ± 0.21 | 0.92 ± 0.048 | 0.503 ± 0.71 | 0.838 ± 0.027 | 0.9665 ± 0.0044 | 0.961 ± 0.098 | 0.848 ± 0.071 | 0.584 ± 0.39 | 0.939 ± 0.22 | 0.863 ± 0.024 |
| C[C@H]1COc2c(C3(N)CC3)c(F)cc3c(=O)c(C(=O)O)cn1c23 | 0.0356 ± 0.05 | 0.447 ± 0.079 | 0.801 ± 0.074 | 0.5 ± 0.7 | 0.8435 ± 0.0058 | 0.995 ± 0.012 | 0.991 ± 0.021 | 0.619 ± 0.16 | 0.578 ± 0.38 | 0.946 ± 0.25 | 0.861 ± 0.087 |
| O=C([O-])C1=C(CSc2nnnn2CS(=O)(=O)[O-])CSC2C(NC(=O)C(O)c3ccccc3)C(=O)N12.[Na+].[Na+] (configuration not stated) | 0.964 ± 0.12 | 0.74 ± 0.14 | 1.26 ± 0.45 | 1.24 ± 0.4 | 0.753 ± 0.0084 | 1.1 ± 0.034 | 0.879 ± 0.012 | 0.1 ± 0.034 | 0.217 ± 0.2 | 1.03 ± 0.24 | 0.815 ± 0.068 |
| COC1(NC(=O)C2SC(=C(C(N)=O)C(=O)O)S2)C(=O)N2C(C(=O)O)=C(CSc3nnnn3C)CSC21 (configuration not stated) | 0.705 ± 0.46 | 0.463 ± 0.027 | 1.47 ± 0.23 | 1.18 ± 0.25 | 0.683 ± 0.18 | 0.99 ± 0.066 | 0.994 ± 0.02 | 0.0627 ± 0.021 | 0.618 ± 0.43 | 0.974 ± 0.2 | 0.871 ± 0.07 |
| CN[C@@H]1[C@H](O[C@H]2[C@H](O[C@@H]3[C@@H](O)[C@H](O)[C@@H](NC(=N)N)[C@H](O)[C@H]3NC(=N)N)O[C@@H](C)[C@]2(O)CO)O[C@@H](CO)[C@H](O)[C@H]1O.CN[C@@H]1[C@H](O[C@H]2[C@H](O[C@@H]3[C@@H](O)[C@H](O)[C@@H](NC(=N)N)[C@H](O)[C@H]3NC(=N)N)O[C@@H](C)[C@]2(O)CO)O[C@@H](CO)[C@H](O)[C@H]1O | 0.527 ± 0.36 | 0.498 ± 0.089 | 1.09 ± 0.32 | 1.08 ± 0.055 | 0.853 ± 0.0042 | 1.001 ± 0.0056 | 0.983 ± 0.047 | 0.803 ± 0.02 | 0.922 ± 0.86 | 0.524 ± 0.73 | 0.481 ± 0.52 |
| C/C(=C\C(=O)OCCCCCCCCC(=O)O)C[C@@H]1OC[C@H](C[C@@H]2O[C@H]2[C@@H](C)[C@H](C)O)[C@@H](O)[C@H]1O | 0.849 ± 0.24 | 0.52 ± 0.098 | 0.897 ± 0.013 | 0.512 ± 0.72 | 0.807 ± 0.031 | 0.999 ± 0.045 | 1.06 ± 0.087 | 0.688 ± 0.19 | 0.607 ± 0.43 | 1.17 ± 0.52 | 0.935 ± 0.11 |
| CCn1cc(C(=O)O)c(=O)c2cc(F)c(N3CCNCC3)cc21 | 0.00604 ± 0.0086 | 0.468 ± 0.034 | 0.906 ± 0.16 | 1.37 ± 0.53 | 0.659 ± 0.12 | 1.01 ± 0.015 | 1.01 ± 0.11 | 0.799 ± 0.017 | 0.573 ± 0.36 | 0.977 ± 0.21 | 0.849 ± 0.075 |
| CC(C)(ON=C(C(=O)NC1C(=O)N2C(C(=O)[O-])=C(C[n+]3ccccc3)CSC12)c1csc(N)n1)C(=O)O (configuration not stated) | 0.0358 ± 0.051 | 0.494 ± 0.12 | 1.08 ± 0.29 | 0.444 ± 0.021 | 0.593 ± 0.11 | 0.79 ± 0.019 | 0.876 ± 0.015 | 0.0456 ± 0.016 | 0.548 ± 0.37 | 0.924 ± 0.15 | 0.137 ± 0.0022 |
| O=c1[nH]c(=O)n(C2CC(O)C(CO)O2)cc1F (configuration not stated) | 0.98 ± 0.053 | 0.557 ± 0.14 | 1.15 ± 0.19 | 1.2 ± 0.26 | 0.657 ± 0.14 | 1.09 ± 0.097 | 1.03 ± 0.036 | 0.856 ± 0.064 | 0.597 ± 0.4 | 0.931 ± 0.18 | 0.84 ± 0.0053 |
| CN1CCN(c2c(F)cc3c(=O)c(C(=O)O)cn(CCF)c3c2F)CC1 | 0.024 ± 0.034 | 0.746 ± 0.23 | 1.37 ± 0.041 | 1.28 ± 0.3 | 0.722 ± 0.21 | 1.16 ± 0.2 | 0.94 ± 0.085 | 0.748 ± 0.029 | 0.591 ± 0.39 | 0.984 ± 0.22 | 1.05 ± 0.31 |
